Vaccinia mCherry: qHTS for Stage-Specific Inhibitors of Vaccinia Orthopoxvirus: mCherry Reporter Primary qHTS. 310,000 compounds, 0.63% hits. Potency, µM (titrated, usually from 36.5 µM), most hits filed as inhibitors. AID 720579, 2013. Vaccinia virus mCherry reporter infection, fluorescence; calls by dose curve; tested in A549 cells; also: nearly all actives have a fitted effect of over 35% in size
Vaccinia Venus: qHTS for Stage-Specific Inhibitors of Vaccinia Orthopoxvirus: Venus Reporter Primary qHTS; 330,000 compounds, 0.46% hits; Potency, µM (doses to about 36.5 µM), actives largely listed as inhibitors; AID 720580, 2013; Vaccinia virus Venus reporter expression, fluorescence; calls by dose curve; tested in A549 cells; also: nearly all actives have a fitted effect of over 30% in size
Lassa entry inh: qHTS for Inhibitors of binding or entry into cells for Lassa Virus. Potency, µM (highest dose often 37.9 µM), most hits filed as inhibitors. 300,000 compounds, 1.2% hits. Lassa virus pseudotype entry inhibition, cell reporter; calls by dose curve; tested in HEK293 cells; also: nearly all actives have a fitted effect of over 50% in size
FMDV inh: High Throughput Screening for Foot and Mouth Disease Virus Antivirals | FMDV antiviral cell-based qHTS | Potency, µM (doses to about 57.9 µM), usual class: inhibitors | 410,000 compounds, 1.2% hits; calls by dose curve; tested in HEK293T cells; also: read-out not given here; nearly all actives have a fitted effect of over 45% in size
Marburg entry inh: qHTS for inhibitors of binding or entry into cells for Marburg Virus | Marburg virus pseudotyped entry inhibition, cell reporter | Potency, µM (series often up to 37.8 µM), hits mostly inhibitors | 300,000 compounds, 1.8% hits | AID 540276, 2011; calls by dose curve; tested in HEK293 cells
Of the large screens only hits and unclear results are named; the others gave an inactive call; ! = not active in a repeat. Only some compounds are listed: those with a hit (about 3.2% of all), similar ones and a draw of the others.

CCOC(=S)SCC(=O)N1CCc2cc(OC)ccc2C1C1C(=O)CCCC1=O (stereo not given)	none (no result: Vaccinia mCherry, Vaccinia Venus, Lassa entry inh, Marburg entry inh)
O=C(OCc1cc(=O)n2nc(C3CC3)sc2n1)c1cccc(NC(=O)c2ccccc2Cl)c1	Lassa entry inh inconclusive, FMDV inh inconclusive (no result: Marburg entry inh)
COc1cccc(Nc2nnc(SCc3cc([N+](=O)[O-])cc4c3OCOC4)s2)c1	Vaccinia Venus inconclusive, FMDV inh 15.8µM (no result: Vaccinia mCherry)
COc1cc(C)cc(C(=O)C=Cc2ccccc2)c1O	FMDV inh 31.6µM, Marburg entry inh inconclusive
O=S(=O)(c1ccc(-c2cc(C(F)(F)F)on2)s1)N1CCN(c2cccc(Cl)c2)CC1	none (no result: Marburg entry inh)
O=C(NCC1CCCCC1)C1(CC2CC(c3cccc(Br)c3)=NO2)CCNCC1 (stereo not given)	Vaccinia mCherry 11.2µM, Vaccinia Venus 10µM (no result: Lassa entry inh, Marburg entry inh)
COc1ccccc1-n1cnnc1SCC(=O)Nc1nc(C)c(Cl)cc1Cl	FMDV inh inconclusive (no result: Vaccinia mCherry)
CN(C)c1ccc(C=c2c3ccccc3n3c2c2ccccc2[n+]3C)cc1	Vaccinia mCherry inconclusive, Vaccinia Venus inconclusive, Lassa entry inh 7.1µM, FMDV inh 25µM, Marburg entry inh inconclusive
COC(=O)C1=C(C)N(Cc2ccccc2)C(=O)NC1c1cccc(F)c1 (stereo not given)	none (no result: Vaccinia mCherry, Vaccinia Venus, Lassa entry inh, FMDV inh)
C[C@H]1O[C@@H](O[C@H]2[C@@H](O)C[C@@H](O[C@H]3[C@@H](O)C[C@H](O[C@H]4CC[C@@]5(C)[C@H](CC[C@@H]6[C@@H]5CC[C@]5(C)[C@@H](C7=CC(=O)OC7)CC[C@]65O)C4)O[C@@H]3C)O[C@@H]2C)C[C@H](O)[C@@H]1O	Vaccinia mCherry 13µM, Vaccinia Venus 0.025µM (no result: Lassa entry inh, FMDV inh, Marburg entry inh)
CCOC(=O)Cc1ccc(NC(=O)c2ccccc2Br)cc1	none (no result: Lassa entry inh, Marburg entry inh)
COc1ccccc1CNC(=O)c1ccc(N2CCOCC2)c([N+](=O)[O-])c1	none (no result: Vaccinia mCherry, Vaccinia Venus, Lassa entry inh, Marburg entry inh)
Nc1c(C(=O)Nc2nc3ccccc3s2)sc2nc(-c3cccs3)ccc12	Lassa entry inh 6.5µM, Marburg entry inh 5.8µM (no result: Vaccinia mCherry, Vaccinia Venus)
Cc1ccc(C(=O)CCS(=O)(=O)c2ccc(Br)cc2)cc1	Lassa entry inh inconclusive
CC(C)c1ccc(-c2nnc3n(CCc4ccccc4)c(=O)c4ccccc4n23)cc1	FMDV inh 28µM
Cc1nc(-c2cccc(NC(=O)C(C)Oc3ccccc3)c2)cs1 (stereo not given)	Lassa entry inh 8.91µM
Cc1ccccc1NC(=O)/C=C/c1ccc([N+](=O)[O-])s1	Lassa entry inh inconclusive, FMDV inh 10µM, Marburg entry inh inconclusive
COc1ccccc1NC(=S)NN=C(C)c1ccccn1	Vaccinia mCherry inconclusive, Vaccinia Venus inconclusive, Lassa entry inh 0.28µM, Marburg entry inh inconclusive
CCC(C)N1C(=O)/C(=C\c2ccc(N3CCCCCC3)cc2)C(=O)NC1=S (stereo not given)	FMDV inh inconclusive
COc1ccc(Nc2nc(-c3ccncc3)nc3ccccc23)cc1	Marburg entry inh 2.8µM
CCOC(=O)[C@]12Cc3ccc(C)cc3[C@H]1N(C1CCCCC1)C(=O)c1ccccc12	Vaccinia mCherry inconclusive, Vaccinia Venus inconclusive, FMDV inh 6.3µM (no result: Lassa entry inh, Marburg entry inh)
COc1ccc(NC2=CC(=O)CC(c3ccc(C)cc3)C2)c(OC)c1 (stereo not given)	none
CCn1cc(C(=O)NCCc2ccc(OC)c(OC)c2)c(=O)c2cc(S(=O)(=O)N3CCCCCC3)ccc21	none
OC(C[n+]1ccccc1Cl)c1ccccc1 (stereo not given)	none (no result: Lassa entry inh, FMDV inh, Marburg entry inh)
Cc1cc2c(cc(C(=O)OCC(=O)NCc3cccs3)n2C(C)C)o1	Lassa entry inh 9.2µM, Marburg entry inh inconclusive (no result: FMDV inh)
Cc1nc2ccc(NC(=O)c3cccs3)cc2c(=O)n1Cc1ccc(Cl)cc1	Vaccinia mCherry 11.2µM, Vaccinia Venus inconclusive, Lassa entry inh inconclusive, Marburg entry inh inconclusive (no result: FMDV inh)
COc1ccc(-n2cc(-c3ccccc3)c3c(=O)[nH]cnc32)cc1	Vaccinia mCherry inconclusive, Vaccinia Venus inconclusive, Lassa entry inh 21µM, Marburg entry inh inconclusive
Cc1oc(-c2cccc(Cl)c2)nc1Cn1c(SCc2ccccc2F)nc2ccncc21	Marburg entry inh inconclusive
NC1=CC(=O)C(=O)c2ccccc21	Vaccinia mCherry 14µM, Vaccinia Venus inconclusive, Lassa entry inh inconclusive, FMDV inh 40µM, Marburg entry inh inconclusive
CC1(C)C(O)CC(O)[C@]2(C)C1CC(O)[C@]1(C)C2CC[C@@]2(C)C(c3ccoc3)OC(=O)C3O[C@]312 (stereo not given in full)	none (no result: Lassa entry inh, Marburg entry inh)
O=C(Nc1ccc2nc(-c3cccs3)c(-c3cccs3)nc2c1)N1CCCCC1	none (no result: Lassa entry inh, FMDV inh, Marburg entry inh)
CCn1cc(C(=O)NCc2ccc(Cl)cc2)c(=O)c2cc(S(=O)(=O)N(C)C3CCCCC3)ccc21	Vaccinia Venus inconclusive, Lassa entry inh inconclusive, Marburg entry inh 2.82µM
Clc1ccc2c(N3CCOCC3)ccnc2c1	none
COc1ccccc1CNc1nc(NCCOc2ccccc2Cl)c2sccc2n1	Vaccinia mCherry inconclusive, Vaccinia Venus inconclusive, FMDV inh 22.4µM (no result: Lassa entry inh, Marburg entry inh)
c1ccc2c(c1)OCC(C1=NCCN1)O2 (stereo not given)	Lassa entry inh 2.6µM!, FMDV inh inconclusive, Marburg entry inh inconclusive
COc1ccc(-c2sc3ccc(N4CCOCC4)cc3c2C#CCO)cc1	Vaccinia Venus inconclusive, FMDV inh 16µM (no result: Lassa entry inh, Marburg entry inh)
CCOc1cc(/C=N/NC(=O)CNc2cccc(C)c2)ccc1OC(=O)c1ccccc1	Lassa entry inh 15.8µM (no result: Vaccinia mCherry)
CCOC(=O)[C@]12Cc3cc(Cl)ccc3[C@H]1N(C1CCCCC1)C(=O)c1cc(OC)ccc12	Vaccinia mCherry inconclusive, Vaccinia Venus 3.5µM, FMDV inh 2.2µM (no result: Lassa entry inh, Marburg entry inh)
Cc1cc(C(F)(F)F)c(C#N)c(SCC(=O)Nc2nc3ccccc3s2)n1	Lassa entry inh inconclusive, FMDV inh inconclusive, Marburg entry inh 4.47µM
COc1ccc2nc(SC)c(C#N)cc2c1	Marburg entry inh inconclusive
COc1ccc2c(c[n+](C)c3c4cc5c(cc4ccc23)OCO5)c1OC	Vaccinia mCherry inconclusive, Vaccinia Venus inconclusive, Lassa entry inh 4.1µM, FMDV inh 10µM, Marburg entry inh 7.3µM
COC(=O)c1ccc(Nc2nc(N3CCOCC3)nc(N3CCOCC3)n2)cc1	Lassa entry inh inconclusive, Marburg entry inh 2µM
Cc1cccc2cc(CN(CC3CCCO3)C(=O)C3CC3)c(N(C)C)nc12 (stereo not given)	none (no result: Lassa entry inh, Marburg entry inh)
Cc1cccc(NCC(=O)N/N=C\c2ccc[nH]2)c1	Vaccinia mCherry inconclusive, Lassa entry inh inconclusive, Marburg entry inh 7.08µM
COc1cccc(CNc2nc3cc(-c4ccsc4)sc3c(=O)n2C)c1OC	FMDV inh 32µM (no result: Lassa entry inh, Marburg entry inh)
CCC1CCCCN1S(=O)(=O)c1ccc(NC(=O)c2nc(SC)ncc2Cl)cc1 (stereo not given)	Marburg entry inh inconclusive
O=C(NCCCO)C(=O)Nc1ccc2c(c1)N(S(=O)(=O)c1cccs1)CCC2	Vaccinia Venus inconclusive
Cc1ccc(-c2cc(-c3ccccc3)c(C#N)c(Br)n2)cc1	Marburg entry inh inconclusive
